Laboratory results published in PubChem BioAssay AID463173 (ICCB-Longwood Screening Facility, Harvard Medical School, 2010).
Hit rate of the full screen: of about 52,000 compounds, about 4,300 (8.3%) were called active. This is one part of a sample in which actives are shown more often than they occur. Rule as the data show it: active = survival mostly below about 52% (no sharp cut-off); inactive = mostly above about 56%.

The molecules below were run on DeltatarO mutant (assay: S. aureus survival, RN4220 and DeltatarO strains – OD600, teichoic acid synthesis inhibitors, primary screen (AID 463173)). Conditions: S. aureus RN4220 wild type/DeltatarO growth, OD600, 18 h, stronger effect = lower value, screened at 18.75 µg/mL (by protocol).

Row | Structure (SMILES) | survival
1 | COCCNC(=O)CN1C(=O)COc2ccc(S(=O)(=O)N3CCOCC3)cc21 | 88% (inactive)
2 | CCN(CC)C(=O)c1sc2c(c1C)c(=O)n(-c1ccc(Cl)c(Cl)c1)c(=O)n2Cc1cc(=O)n2ccccc2n1 | 112% (inactive)
3 | O=C(NCCOCCn1c(=O)oc2ccccc21)Nc1cccc(Cl)c1 | 75% (inactive)
4 | Cn1c(SCc2ccccc2)nnc1C1CCCN1CC(=O)N1CCN(c2ccc(F)cc2)CC1 (stereo not drawn) | 70% (inactive)
5 | CCN(CC)CCNc1nc2c(c(=O)n(C)c(=O)n2C)n1CCc1ccccc1 | 103% (inactive)
6 | CNC(=O)Cc1nc2ccccc2[nH]1 | 87% (inactive)
7 | COC(=O)C1CCN(S(=O)(=O)c2cc3c4c(c2)CC(=O)N4CCC3)CC1 | 37% (active)
8 | O=C(Nc1cccc(F)c1)c1ccc(-c2ccccc2)s1 | 82% (inactive)
9 | CC(=O)N1CCCc2cc(S(=O)(=O)N3CCCCC3)ccc21 | 47% (active)
10 | COc1cccc(-c2nc(CSCC(=O)NCCc3ccc(Cl)cc3)c(C)o2)c1 | -4% (active)
11 | Cc1ccccc1CN1C(=O)c2ccccc2Sc2ccc(C(=O)NCc3ccccc3)cc21 | 37% (active)
12 | COC(=O)c1cc2oc(C)cc2n1Cc1c(C)cc(C)cc1C | 46% (inactive)
13 | O=C(c1ccccc1Cl)N(Cc1ccco1)Cc1cc2cc3c(cc2nc1Cl)OCO3 | 103% (inactive)
14 | COc1ccccc1N1CCN(C(=O)c2cc3c(=O)n(Cc4cccs4)ccc3nc2C)CC1 | 74% (inactive)
15 | Cc1c(C)c2cc3c(c(C)c2oc1=O)OCN(CCc1ccccc1)C3 | 77% (inactive)
16 | COc1ccc(-c2cc(C(F)(F)F)nc(SCCC(=O)Nc3ccc(NC(C)=O)cc3)n2)cc1 | 61% (inactive)
17 | COc1ccc(CNCCC(c2ccc3c(c2)OCO3)c2ccccc2OC)cc1 (stereo not drawn) | 1% (active)
18 | CCOc1ccc(C(=O)c2cn(Cc3ccccc3)c3c(F)cc(F)cc3c2=O)cc1 | 78% (inactive)
19 | COc1cccc(CNC(=O)C2CCC(CNS(=O)(=O)c3ccc(Br)s3)CC2)c1 (stereo not drawn) | 71% (inactive)
20 | FC(F)(F)c1nnc2c3ccccc3nc(-c3ccccc3)n12 | 29% (active)
21 | CC(C)c1ccc(NC(=O)N2c3ccccc3Sc3ccccc32)cc1 | 6% (active)
22 | O=C(NCCCN1CCCCC1)c1cc(Sc2ccc(Cl)cc2)nc2ccccc12 | 17% (active)

Row | Structure (SMILES) | survival
23 | CCOC(=O)CSc1nc2cc3c(cc2c(=O)n1CCCC(=O)NCCc1ccc(OC)c(OC)c1)OCO3 | -2% (active)
24 | CCc1ccccc1NC(=O)C1=C(C)C(=O)OC12CCCCCC2 | 58% (inactive)
25 | CC(=NC1CC1)C1=C(O)c2ccccc2C1=O | 92% (inactive)
26 | COc1cccc2cc(-c3cn4c(n3)sc3cc(F)ccc34)c(=O)oc12 | 60% (inactive)
27 | Cc1nn(S(=O)(=O)c2ccc(F)cc2)c(C)c1S(=O)(=O)N1CCCCC1 | 72% (inactive)
28 | COc1ccc(-c2cn3c(n2)sc2cc(C(=O)NCC(C)c4ccccc4)ccc23)cc1 (stereo not drawn) | 65% (inactive)
29 | CCOC(=O)c1cnc2c(ccc3ccccc32)c1Nc1ccc(OC)c(OC)c1 | 7% (active)
30 | COc1nc(-c2ccccc2)ccc1-c1noc(C(C)C)n1 | 91% (inactive)
31 | Cc1ccc(Cn2cc(C(=O)c3ccc4c(c3)OCO4)c(=O)c3cc(C)ccc32)cc1 | 59% (inactive)
32 | Fc1ccc(C2=CC(c3ccc(F)cc3)n3c(nc4ccccc43)N2)cc1 (stereo not drawn) | 87% (inactive)
33 | COc1ccc(OCC(=O)N(Cc2cccc(OC)c2)C2CCS(=O)(=O)C2)cc1 (stereo not drawn) | 79% (inactive)
34 | CCc1ccc(CNC(=O)CCCn2ccc3cc(S(=O)(=O)N4CCCC4)ccc32)cc1 | 91% (inactive)
35 | Cc1ccc(NC(=O)N(Cc2c[nH]c3ccccc23)C2CCCCCC2)cc1C | 56% (inactive)
36 | CCOc1ccc(CNC(=O)c2ccc(-c3nc(CS(=O)(=O)c4ccccc4)c(C)o3)cc2)cc1 | 76% (inactive)
37 | Cc1ccc(Cn2c(=O)c3cccnc3n(CC(=O)Nc3cc(Cl)ccc3C)c2=O)cc1 | 85% (inactive)
38 | Cc1ccc(NC(=O)CSc2nc(=O)n(Cc3cccnc3)c3c2CCC3)cc1F | 67% (inactive)
39 | NNc1ccc2nnc(C(F)(F)F)n2n1 | 73% (inactive)
40 | Cc1cc2nc(-c3cccc(NC(=O)COc4ccc(Cl)c(C)c4)c3)oc2cc1C | 64% (inactive)
41 | COc1ccc(-c2noc(COc3cc(C)c(Br)c(C)c3)n2)cc1OC | 60% (inactive)
42 | O=C(CSc1nnc(-c2ccc(Br)cc2)n1-c1ccccc1)c1ccccc1 | 69% (inactive)
43 | COc1ccc(Cn2c(C(=O)O)c(CNCCc3ccccc3Cl)c3ccc(C)cc32)cc1 | 80% (inactive)
44 | CCCCN(C)CCCNC(=O)c1cc(-c2ccc(Br)s2)nc2ccccc12 | 33% (inactive)

Row | Structure (SMILES) | survival
45 | COc1ccc(N2CCN(c3nc(-c4ccccc4F)nc4ccccc34)CC2)cc1 | 88% (inactive)
46 | COc1ccc(-c2onc(C)c2C)cc1S(=O)(=O)NCc1ccco1 | 67% (inactive)
47 | O=C(O)Cn1nc(N2CCN(c3ccc(F)cc3)CC2)ccc1=O | 84% (inactive)
48 | CC(=O)c1ccc(NC(=O)C(C)n2nc(-c3ccccc3)ccc2=O)cc1 (stereo not drawn) | 32% (active)
49 | CCOc1ccc(C(=O)Cn2c(=O)n3nc(CCn4nc(C)cc4C)nc3c3cc(OC)c(OC)cc32)cc1 | 98% (inactive)
50 | Cc1ccc(CNC(=O)C2CCN(C(=O)N3CC(C)Oc4ccc(Cl)cc43)CC2)cc1 (stereo not drawn) | 57% (inactive)
51 | O=C(CN1C(=O)CCSc2ccccc21)Nc1ccc(C(F)(F)F)cc1 | 111% (inactive)
52 | CC1=C(C(=O)NCc2ccccc2Cl)C2(CCCCCC2)OC1=O | 49% (inactive)
53 | Cc1ccccc1C(=O)Nc1nnc(S(=O)(=O)N(C)c2ccc(Cl)cc2)s1 | 30% (active)
54 | Cc1ccc(-c2cc3c(n2-c2ccc(C)cc2)CC(C)(C)CC3=O)cc1 | 74% (inactive)
55 | Cc1nnc(SCc2ccc(Cl)cc2)c2cc3occc3n12 | 28% (active)
56 | Cc1cc(C)c2c(n1)nn1c(C)c(CCC(=O)NCc3ccc(Cl)cc3)c(C)nc21 | 80% (inactive)
57 | O=C(NCC(c1ccco1)S(=O)(=O)c1cccs1)c1ccc(Cl)cc1 (stereo not drawn) | 102% (inactive)
58 | COc1ccc(-c2[nH]c(-c3cccc(OC)c3)nc2SCC(=O)Nc2ccc3c(c2)OCO3)cc1 | 55% (inactive)
59 | CCOC(=O)c1cnc(SCC)[nH]c1=O | 41% (active)
60 | CCCOC(=O)c1c(NC(=O)C2c3ccccc3Oc3ccccc32)sc2c1CCC(C)C2 (stereo not drawn) | 82% (inactive)
61 | Cc1ccc(S(=O)(=O)Nc2cc3c(cc2Cl)n(C)c(=O)c(=O)n3C)cc1 | 83% (inactive)
62 | COc1cc(NC(=O)c2cc(-c3cccc(Cl)c3)on2)c(OC)cc1Cl | 61% (inactive)
63 | O=C(Cn1c(=O)n(-c2ccccc2Cl)c(=O)c2sc3ccccc3c21)N1CCCC1 | 80% (inactive)
64 | Cc1cccc(Cn2c(SCc3ccc(C(=O)NCCc4ccccc4)cc3)nc3cccnc32)c1 | 115% (inactive)
65 | CCCCN(CC)c1nc(-c2ccccc2F)nc2ccccc12 | 94% (inactive)
66 | COc1cccc(OCCSc2nc3ccccc3n2CC(=O)N2CCCCC2)c1 | 42% (active)

Row | Structure (SMILES) | survival
67 | CCc1cccc(NC(=O)c2cnc(SC)nc2-c2ccccc2)c1 | 84% (inactive)
68 | COc1ccc(N2CCN(C(=O)Nc3ccc(Cl)cc3)CC2)cc1 | 168% (inactive)
69 | COc1cc(C2Nc3c(C)cc(C)cc3-c3cc(C)nn32)cc(OC)c1O (stereo not drawn) | 131% (inactive)
70 | N#Cc1cc2c(nc1SCC(=O)N1CCOCC1)CCC2 | 97% (inactive)
71 | CCOc1ccc(C2CC(=O)Nc3c2c(=O)nc(SCc2ccccc2C)n3C)cc1OC (stereo not drawn) | 42% (active)
72 | O=C(Nc1nc(-c2ccc(Br)cc2)ns1)c1ccc(F)cc1 | 52% (inactive)
73 | O=c1cc2nc(-c3ccccc3)nc(SCc3cccc(Br)c3)n2[nH]1 | 98% (inactive)
74 | CCCCNC(=O)CSc1nc2n[nH]c(C)c2c(=N)n1-c1ccccc1CC | 89% (inactive)
75 | O=C(Nc1ccc(OC(F)(F)F)cc1)C1CCCN(S(=O)(=O)c2ccc(Br)s2)C1 (stereo not drawn) | 80% (inactive)
76 | COc1ccc(/C=C/C(=O)Nc2cc(-c3nc4ccccc4o3)ccc2OC)cc1 | 50% (inactive)
77 | CCOc1ccc(C(=O)Nc2onc3c2CCCC3)cc1 | 72% (inactive)
78 | Brc1ccc(-c2ccc(CNCCSc3nnnn3-c3ccccc3)o2)cc1 | 67% (inactive)
79 | CCN1C(C(=O)c2ccccc2)=C(OC(=O)COc2ccc(C)cc2)c2ccccc2S1(=O)=O | 79% (inactive)
80 | Cc1ccc(NC(=O)Cn2cc(S(=O)(=O)c3ccccc3)c(=O)c3cc4c(cc32)OCO4)cc1 | 97% (inactive)
81 | CC1CCN(c2nc3c(S(=O)(=O)c4cccc(Cl)c4)nnn3c3ccsc23)CC1 | 81% (inactive)
82 | O=S(=O)(Nc1ccc(O)cc1)c1cccs1 | 83% (inactive)
83 | COc1ccc(CCN2C(=O)c3[nH]nc(-c4ccccc4O)c3C2c2ccccc2)cc1 (stereo not drawn) | 22% (active)
84 | COC(=O)c1ccc(NC(=O)CCOc2ccccc2)cc1 | 69% (inactive)
85 | CCc1ccc2c(c1)c(=O)c(S(=O)(=O)c1ccccc1)cn2CC(=O)Nc1ccc(OC)cc1 | 76% (inactive)
86 | Cc1ccc(-c2cnc(NC(=O)CCC(=O)N3CCCCC3)n2C)cc1 | 91% (inactive)
87 | CC(C)c1ccc(-c2nnn(CC(=O)OC3CCCCC3)n2)cc1 | 87% (inactive)
88 | CCN1C(=O)/C(=C2\C=Cc3ccccc3N2CC)SC1=S | 77% (inactive)
